Screens as filed in PubChem BioAssay.
TROY signal inh: inhibitors of TROY-dependent NF-kB signaling. Q293 LMP1-TROYcd NF-kB luciferase reporter, 4 h. inhibition, % at 10 µM. hit rate 0.98% among 360,000;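 active = compounds whose plate-normalised and pattern-corrected inhibition of the luciferase reporter signal at the single screening dose is 50% or more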
HIF-2a inh: HIF-2a inhibition | AID 624352 | 786-0 RCC cells HIF-2a reporter, luciferase luminescence, overnight | hit rate 0.72% among 360,000 | inhibition, % at 18.8 µM;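 active = inhibition of the luminescence signal of 40% or more relative to plate controls, in a single-dose primary screen at 18.75 µM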
TWEAK-Fn14 inh: inhibitors of TWEAK-Fn14 interaction signaling. hit rate 2% among 360,000. inhibition, % at 10 µM. TWEAK-stimulated Fn14 reporter cells, luciferase luminescence, 8 h; in the data active = inhibition above about 50%
Peg3 promoter: Peg3 promoter activity inhibition; AID 588405; HeLa PEG-Prom luciferase reporter, luminescence, overnight; hit rate 1.7% among 360,000; inhibition, % at 20 µM;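 active = inhibition of at least 50% at 20 µM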
CF NFkB block: blocks PAF-induced NF-kB reporter in cystic fibrosis cells; KKLEB NF-kB-GFP reporter, GFP fluorescence overnight; inhibition, % at 5 µM; hit rate 0.86% among 360,000;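 active = at least 50% inhibition at 5 µM, scaled per plate between neutral and stimulator controls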;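 also: PAF is a Pseudomonas aeruginosa culture filtrate used as stimulus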
KKLEB cytotox: reduces viability of KKLEB cystic fibrosis airway cells; KKLEB CF airway cells viability, ATPlite luminescence, overnight; stronger effect = lower value; cells stimulated with P. aeruginosa culture filtrate; activity change (cytotoxicity), % at 5 µM; hit rate 0.36% among 360,000;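 active = corrected activity change at or below -50% at 5 µM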
Large screens that a line does not name were inactive. Rows were chosen to be rich in hits. Some 4% of all compounds tested hit in one or more screens of this group.

NC(=S)n1[nH]c(-c2ccc([N+](=O)[O-])cc2)c(N=Nc2ccc(O)cc2)c1=O	none
Cc1cccc(NC(=O)c2nc[nH]c2C(=O)NC2CCN(C(=O)OC(C)(C)C)CC2)c1	Peg3 promoter 61
COc1cc(/C=C2\SC(=O)N(c3cccc(Cl)c3)C2=O)cc([N+](=O)[O-])c1O	none
COc1cc(CNC2CCCC2)cc(Cl)c1OCc1ccc(F)cc1	none
COc1ccc(C=NNC(=O)CCCCC(=O)NN=Cc2ccc(OC)cc2)cc1	none
CCOC(=O)c1sc2ccccc2c1NC(=O)c1coc2ccccc2c1=O	TWEAK-Fn14 inh 57.3
Fc1cccc2sc(Nc3nc4cc5c(cc4s3)OCCO5)nc12	TROY signal inh 71.9, TWEAK-Fn14 inh 73.4
COc1cc2c(-c3ccccc3O)nc3c(c(C)nn3-c3ccccc3)c2cc1OC	Peg3 promoter 57
Nc1ccc(-c2cc(-c3ccc(N)cc3)nc(-c3ccccc3)n2)cc1	none
COc1ccc(CCNC2=C(Cl)C(=O)N(CCc3ccc(OC)c(OC)c3)C2=O)cc1OC	TWEAK-Fn14 inh 51, Peg3 promoter 80
Cc1cc(C)n(CC2CC(=O)N(c3ccccc3)C2=O)n1 (centres undefined)	none
COc1ccc(NC(=O)c2ccc(F)cc2)cc1S(=O)(=O)Nc1cc(C)ccc1Br	TWEAK-Fn14 inh 59.9, Peg3 promoter 54.5
O=C(Nc1ccc2c(c1)OCO2)Nc1ccc2c(c1)OCO2	none
CCN(CC)S(=O)(=O)c1ccc2[nH]cc(C(=O)NCCN3CCCCCC3)c(=O)c2c1	none
Cc1cc(C(=O)COC(=O)c2ccncc2)c(C)n1Cc1ccco1	TWEAK-Fn14 inh 59.5
COc1ccc(C(=O)[C@H]2[C@H]3C(=O)N(c4ccc(C)cc4)C(=O)[C@H]3C3C=CC=NN32)cc1 (some centres undefined)	none
CCC(=O)Nc1cccc(NC(=O)c2cc3ccccc3o2)c1	none
COCc1ccc(C(=O)N(C)CC2CCCN(CCc3ccc(OC)cc3)C2)o1 (centres undefined)	none
Cc1ccc(NC(=O)/C=C/c2ccc(S(=O)(=O)N3CCOCC3)cc2)cc1S(=O)(=O)N(C)C	TROY signal inh 53, TWEAK-Fn14 inh 68
CC(=O)Nc1cccc(C(=O)/C=C/c2ccc(F)cc2)c1	TWEAK-Fn14 inh 72, Peg3 promoter 107
CC1CCN(S(=O)(=O)c2ccccc2)CC1	none
OCCN1CCN(CC(O)COc2ccc(C34CC5CC(CC(C5)C3)C4)cc2)CC1 (centres undefined)	Peg3 promoter 114
C#CCOCCOCCOCCNc1nc(N2CCN(C(=O)CCCCCCCCCCNC(=O)Cn3cc(C[C@@H](C)O)nn3)CC2)nc(N2CCN(C(=O)CCCCCCCCCCNC(=O)[C@@H](CCSC)n3cc(CCO)nn3)CC2)n1	TWEAK-Fn14 inh 60.2
COCCN=c1scc(-c2cc(OC)c(OC)c(OC)c2)n1/N=C/c1c(C)[nH]c2ccccc12	TWEAK-Fn14 inh 54, Peg3 promoter 53
CC(C)NC(=O)CC(=O)N/N=C/c1cccs1	none
COc1ccc(NS(=O)(=O)c2ccc3oc(SCc4ccc(F)cc4)nc3c2)cc1	TROY signal inh 51
Cn1c(-c2ccccc2)n[nH]c1=S	TWEAK-Fn14 inh 85
CCOC(=O)C1(Cc2cccc(OC)c2)CCCN(C(=O)c2ccc(OC)o2)C1 (centres undefined)	TWEAK-Fn14 inh 98
Cc1cc(C(=O)NNS(=O)(=O)c2cccc(Cl)c2)nn1C(C)(C)C	none
CC(C)C[C@H]1CNC(=S)N1CC1CCCN1C[C@H](Cc1ccc(O)cc1)N1C[C@H](Cc2ccccc2)N(CC2CCCCCC2)C1=S (some centres undefined)	none
c1ccc2[nH]c(-c3cnco3)cc2c1	TROY signal inh 52, TWEAK-Fn14 inh 64
CCC(C)C(NC(=O)c1ccccc1)C(=O)N1CCN(C(=O)c2ccccc2)CC1 (centres undefined)	none
CC1C(=O)CCC1(C(=O)O)c1ccccc1 (centres undefined)	TWEAK-Fn14 inh 97.8
O=c1cc(CN2CCN(c3ccccc3)CC2)nc2scc(-c3ccccc3)n12	TROY signal inh 58.1
Cc1nn(CC(=O)c2ccccc2Cl)c(C)c1[N+](=O)[O-]	TROY signal inh 57.4, TWEAK-Fn14 inh 52.0
Cc1c(CNCCCc2ccccc2)c(C(=O)O)c(C)n1Cc1ccccc1	TROY signal inh 51.6
COc1ccc(-c2nc3ccccc3c(C(=O)Nc3ccc(S(=O)(=O)Nc4cc(C)on4)cc3)c2C)cc1	TWEAK-Fn14 inh 51
CC(c1ccccc1)C1C(C#N)=C(N)SC(N)=C1C#N (centres undefined)	none
CSc1nc(NCCN(C)C)c2sc3nc(-c4ccco4)c4c(c3c2n1)CCC4	Peg3 promoter 106
CCC(C)(C)NC(=O)/C=C/c1ccc(OC)c(S(=O)(=O)N2CCOCC2)c1	none
O=C1CSC(=NC(=O)c2ccccc2)N1	TWEAK-Fn14 inh 69
CC1CN(S(=O)(=O)c2ccc(C(=O)OCc3ccc(C#N)cc3)cc2)CC(C)O1 (centres undefined)	none
Nn1cnnc1SCC(=O)Nc1ccc(C2CCCCC2)cc1	none
OCCNc1ncnc2c1sc1nc(N3CCOCC3)c3c(c12)CCC3	none
Cc1cc(NC(=O)CSc2nc3c([nH]c4ccccc43)c(=O)n2-c2cccc(C(F)(F)F)c2)no1	none (no result: TROY signal inh)
O=C1c2ccccc2S(=O)(=O)c2cc(N3CCOCC3)ccc21	TWEAK-Fn14 inh 71.1
Cc1nc(-c2cccc(NC(=O)c3ccc(Br)o3)c2)cs1	none
CC(C)(C)OC(=O)NCc1ccc(CNC(=O)c2nc[nH]c2C(=O)NCc2ccc(CNC(=O)OC(C)(C)C)cc2)cc1	none
Cc1cccn2c(=O)c(/C=C(\C#N)S(=O)(=O)c3ccccc3)c(Oc3ccc(Cl)cc3)nc12	none
COCC(=O)N1CCC(Oc2ccc(C(=O)N(C)C3CCCCC3)cc2)CC1	none
COCc1cc(=O)[nH]c(Nc2nc3ccc(C)cc3o2)n1	TWEAK-Fn14 inh 106
COc1ccc(NC(=S)/N=C(\N)Nc2nc(C)c3ccc(C)cc3n2)cc1	Peg3 promoter 53
CN(Cc1ccco1)c1ncnc2ccc(-c3ccc4c(c3)OCO4)cc12	none
COc1ccc(OC)c(C2C(C(=O)c3cccs3)=C(O)C(=O)N2CCN2CCOCC2)c1 (centres undefined)	none
O=C(/C=C/c1ccccc1)c1ccc2c3c(cccc13)CC2	Peg3 promoter 59.8
O=C(Nc1ccc(Cl)cc1)c1ccc2c(=O)n3c(nc2c1)CCCCC3	none
O=C(O)C1=C[C@H](c2ccccc2)C[C@H](OCCCCO)O1	none
Cc1nn(C(C)C)c(C)c1CN1CCC(C(=O)Nc2cccc(-c3cccc(F)c3)c2)CC1	Peg3 promoter 89
Cc1cc(C(=O)Nc2ccc(Cl)cc2)c(C)n1-c1ccccc1	TROY signal inh 89, HIF-2a inh 73, TWEAK-Fn14 inh 103, Peg3 promoter 87, KKLEB cytotox -68
